According to PubChem BioAssay (Tox21):
Results filed as inconclusive are left out. Entries that show only a call come without a potency. Active and inactive are the calls of the source. Calls come from the whole dose curve; as a rule, active = well fitted inhibition curve with a large enough effect in the repeat runs; inconclusive = weak or mixed curves; inactive = no such curve, though single readings can be large or run the other way.

assay: qHTS assay to identify small molecule antagonists of the estrogen related receptor (ERR) signaling pathway from Tox21 library (AID 1224848); conditions: ERR reporter cell line, luciferase antagonist mode, 18 h; series mostly up to 92.4 µM; note: nearly all actives have a fitted effect of over 50% in size
Source text: U.S. Tox21 Program National Center for Advancing Translational Sciences [NCATS] NIH Chemical Genomics Center [NCGC] U.S. Environmental Protection Agency [EPA] National Institutes of Environmental Health Sciences [NIEHS] National Toxicology Program [NTP] U.S. Food and Drug Administration [FDA] Tox21 Assay Overview: Estrogen related receptors (ERRs), the first orphan nuclear receptors discovered, play an important role in the control of cellular energy metabolism. ERRs are required for high-energy production in response to the environmental challenges. ERR-alpha was also identified as an adverse marker for breast cancer progression; ERR-alpha-positive tumors have a poor prognosis. To screen and to identify environmental compounds that perturb the ERR signaling pathways could provide valuable information for potential therapeutic or preventive measures in the treatment of metabolic disease. For identifying ERR antagonists, ERR cell line (provided by NTP) has been used to screen Tox21 10K library.
Tox21 Assay Protocol Summary: The ERR cells were dispensed at 2,000 cells/5 ul/well in 1536-well white plates using a Multidrop dispenser. After the assay plates were incubated at a 37 C/5% CO2 incubator for 6 hours, 23 nL of compounds dissolved in DMSO, positive and negative controls or DMSO only was transferred to the assay plate by a pin tool. The plates were incubated at 37 C for 18 hours. 4 ul/well of One-Glo reagent was added into the assay plates using a Flying Reagent Dispenser. After 30-minute incubation at room temperature, the luminescence intensity in the plates was measured using a ViewLux plate reader.
Potency is the fitted concentration of half-maximal effect.

Structure (SMILES) | Potency
Oc1cccc(O)c1O | inactive
CC(C)(C)CC(=O)OCC(=O)[C@@]1(O)CC[C@H]2[C@@H]3CCC4=CC(=O)C=C[C@]4(C)[C@H]3[C@@H](O)C[C@@]21C | 26.6 µM (active)
CCCCCC[C@@H](O)C/C=C\CCCCCCCC(=O)OCC(O)CO (stereo not given in full) | inactive
FC(F)(F)c1ccccc1Cl | inactive
Oc1ccc(Cl)c2cccnc12 | 29.8 µM (active)
C=Cc1ccc(S(=O)(=O)O)cc1 | inactive
CCC(C)COC(C)=O (stereo not given) | inactive
C[C@]12CC[C@@H]3c4ccc(O)cc4CC[C@H]3[C@@H]1CC[C@@H]2OC(=O)CCC1CCCC1 | 54.5 µM (active)
CCC(C)(C)OC | inactive
CCOC(=O)c1ccc(I)cc1 | inactive
CC(C)C=O | inactive
CC(C)=CCC/C(C)=C/CC/C(C)=C/C(=O)OCC(=O)[C@@]1(O)CC[C@H]2[C@@H]3CCC4=CC(=O)C=C[C@]4(C)[C@H]3[C@@H](O)C[C@@]21C | 6.68 µM (active)
O=C1Cc2ccccc2N1c1c(Cl)cccc1Cl | 48.6 µM (active)
CCCCCCCCCI | inactive
O=c1cc(-c2ccccc2)oc2ccc3ccccc3c12 | inactive
CC1=C(Br)C(=O)C(Br)=C/C1=C(/c1ccccc1S(=O)(=O)O)c1cc(Br)c(O)c(Br)c1C | 18.6 µM (active)
O=c1c(O)c(-c2ccc(O)cc2)oc2cc(O)cc(O)c12 | inactive
CC/C=C1/OC(=O)c2ccccc21 | inactive
CN(C)CCC=C1c2ccccc2C=Cc2ccccc21 | inactive
C=C(C)C(=O)OCCOCCOC(=O)C(=C)C | inactive

Structure (SMILES) | Potency
CC(CO)CO | inactive
O=C1c2ccccc2C(=O)C1c1ccc(Br)cc1 | inactive
O=C1c2ccccc2C(=O)c2c(O)c(O)cc(O)c21 | inactive
CC(CCC(=O)O)C(=O)O (stereo not given) | inactive
OCCN1CCN(CCCN2c3ccccc3Sc3ccc(Cl)cc32)CC1 | 29.8 µM (active)
CCOC(=O)c1ccccc1C(=C1C=C(Br)C(=O)C(Br)=C1)c1cc(Br)c(O)c(Br)c1 | 45.7 µM (active)
Cc1cc(O)c(C)c(C)c1O | inactive
O=C1Cc2cc(Cl)ccc2N1 | inactive
CCCCC(CC)CN (stereo not given) | inactive
CC(CN(C)C)C(C)(O)Cc1ccc(Cl)cc1 (stereo not given) | inactive
CC(=O)Oc1ccc([N+](=O)[O-])cc1CCl | inactive
NC(=O)c1ccncc1 | inactive
CCCCCC#CC(=O)OC | inactive
CCC1(CO)COCOC1 | inactive
CC(C)(O)c1ccc(CNC(=O)c2cccnc2Oc2ccc3nonc3c2)cc1 | 54.5 µM (active)
C=C1C[C@@]23CC[C@H]4[C@@](C)(CCC[C@@]4(C)C(=O)O[C@@H]4O[C@H](CO)[C@@H](O)[C@H](O)[C@H]4O)[C@@H]2CC[C@]1(O[C@@H]1O[C@H](CO)[C@@H](O)[C@H](O[C@@H]2O[C@H](CO)[C@@H](O)[C@H](O)[C@H]2O)[C@H]1O[C@@H]1O[C@H](CO)[C@@H](O)[C@H](O)[C@H]1O)C3 | inactive
CCCCCCNC(=O)n1cc(F)c(=O)[nH]c1=O | inactive
Cc1cc(O)ccc1O | inactive
COC(=O)c1nc(Cl)c(Cl)nc1N | 29.8 µM (active)
NC1[C@H]2CN(c3nc4c(cc3F)c(=O)c(C(=O)O)cn4-c3ccc(F)cc3F)C[C@@H]12 (stereo not given in full) | inactive
